Test results taken from PubChem BioAssay.
Calls of active or inactive are those of the source.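 How the source made its calls, unless noted: active means compounds lowering colon cancer cell viability after pretreatment blocking the GSK3B kinase; inactive means the rest.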

What was measured:
[1] = stimulators of nuclear beta-catenin in C2C12, primary screen, imaging, WNT3A-conditioned medium, mouse C2C12, NPC library (AID 1117326; in the data active means nuclear beta-catenin stimulation mostly above about 4.2%, no sharp cut-off; inactive means mostly below about 10%; further: reference of the scale not given here); conditions: stronger effect = higher value
[2] = stimulators of insulin release from INS-1E, primary screen, cell-based, 5 mM glucose, NPC library (AID 1117329;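 active means compound raises insulin release from rat beta cells at 5 mM glucose, no numeric limit stated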; further: reference of the scale not given here); conditions: rat INS-1E insulin secretion, at 10 µM, stronger effect = higher value
[3] = growth inhibition of GSK3B-pretreated HCT116 cells – cell-based, CellTiter-Glo, 0.2 to 20 µM (AID 1117336); conditions: HCT116 viability after GSK3B inhibitor, at 20 µM, stronger effect = higher value
[4] = inhibition of endothelial tube formation, primary screen, imaging, VEGF stimulated, CD31 staining, tube area, NPC library (AID 1117340;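 active means compound that reduces growth-factor-driven endothelial tube area in a mixed cell culture, no cutoff stated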); conditions: VEGF-stimulated ADSC/ECFC co-culture, at 10 µM, stronger effect = higher value
[5] = glucagon-like peptide 1 release enhancers, primary assay, NCI-H716 cell line, NPC library (AID 1117341;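 active means compound raises GLP1 secretion from the human gut endocrine cells, with no numeric limit stated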; further: reference of the scale not given here); conditions: NCI-H716 cells, at 10 µM, stronger effect = higher value
[6] = HCT116 colon cancer cell growth inhibition, primary screen, CellTiter-Glo luminescence, NPC library (AID 1117342;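 active means compounds that lower survival of HCT116 colon cancer cells in the luminescence readout, no numeric limit stated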); conditions: at 20 µM (top of the series)
[7] = CellTiter-Glo luminescent readout of SW480 viability loss, NPC library primary (AID 1117343;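 active means compounds that lower viability of the colon cancer cells in the luminescence readout, with no numeric limit stated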); conditions: CellTiter-Glo luminescence; at 20 µM (top of the series)
[8] = decreased DLD-1 cellular survival, CellTiter-Glo luminescent readout, NPC compound collection, primary HTS (AID 1117346;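 active means compounds that lower survival of DLD-1 colon cancer cells in the luminescence readout, no cutoff given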); conditions: DLD-1 viability, CellTiter-Glo luminescence; at 20 µM (top of the series)

Row | Structure (SMILES) | nuclear beta-catenin stimulation ([1]; at 10 µM) | nuclear beta-catenin stimulation ([1]; stimulation, at 2 µM) | insulin secretion stimulation [2] | viability decrease [3] | tube area decrease [4] | GLP1 secretion stimulation [5] | inhibition of viability [6] | viability decrease (inhibition) [7] | viability decrease (inhibition) [8]
1 | c1ccc2[nH]ccc2c1 | 0.4% (inactive) | 3% | -2.8% (inactive) | -4.45% (inactive) | 10.7% (inactive) | 1.9% (inactive) | -34.9% (inactive) | 23.7% (inactive) | 6.25% (inactive)
2 | O=C1Cc2cc(Cl)ccc2N1 | -0.3% (inactive) | -1.5% | 1% (inactive) | 4.9% (inactive) | 2.8% (inactive) | 3.9% (inactive) | 8.4% (inactive) | -9.4% (inactive) | 2.7% (inactive)
3 | Cc1ccc2ccc(Cl)cc2n1 | -0.9% (inactive) | -2.1% | 1.25% (inactive) | -1.7% (inactive) | -2.2% (inactive) | -2.9% (inactive) | 2.4% (inactive) | 1.2% (inactive) | -3.7% (inactive)
4 | CCOC(=O)N1CCC(Nc2ccc(Cl)cc2N)CC1 | 5.3% (inactive) | 4.4% | 0.6% (inactive) | 0.9% (inactive) | 41.4% (active) | -4.9% (inactive) | 32.5% (inactive) | 27.8% (inactive) | -12.2% (inactive)
5 | O=C(c1ccccc1)C(O)c1ccccc1 (stereo unspecified) | 0.5% (inactive) | 0.8% | -1.6% (inactive) | -1.05% (inactive) | -9.2% (inactive) | -0.3% (inactive) | 2.8% (inactive) | 9.2% (inactive) | 6.95% (inactive)
6 | Nc1ccc(C(=O)N2CC3CC(CN(Cc4ccccc4)C3)C2)cc1 | 3.2% (inactive) | 0.5% | 0.1% (inactive) | 1.2% (inactive) | -12.8% (inactive) | 1.7% (inactive) | 23.2% (inactive) | 9.4% (inactive) | 7.3% (inactive)
7 | O=C1NC2CCCCN2C12CCN(CCCN1c3ccccc3CCc3ccc(Cl)cc31)CC2 (stereo unspecified) | 13.1% (inactive) | 0.1% | 3.85% (inactive) | 108% (active) | 89.4% (active) | 13.3% (inactive) | 112% (active) | 128% (active) | 101% (active)
8 | N=C(N)c1ccc(OCCCOc2ccc(C(=N)N)cc2)cc1 | -2.3% (inactive) | -0.9% | 2.7% (inactive) | -29.9% (inactive) | -17.1% (inactive) | -1.7% (inactive) | 7.1% (inactive) | 9.5% (inactive) | -2.6% (inactive)
9 | CCOC(=O)C1=C(O)c2ccccc2S(=O)(=O)N1C | -1.5% (inactive) | -0.7% | 0.9% (inactive) | -6% (inactive) | -19.5% (inactive) | -4% (inactive) | 10.3% (inactive) | 12% (inactive) | 4.2% (inactive)
10 | CC(=O)OC[C@H]1O[C@@](COC(C)=O)(O[C@H]2O[C@H](COC(C)=O)[C@@H](OC(C)=O)[C@H](OC(C)=O)[C@H]2OC(C)=O)[C@@H](OC(C)=O)[C@@H]1OC(C)=O | 0.3% (inactive) | -0.8% | -0.2% (inactive) | -1% (inactive) | 0.8% (inactive) | -0.5% (inactive) | 3.93% (inactive) | 16.6% (inactive) | -8% (inactive)
11 | CCCCC(=O)OCC(=O)[C@H]1[C@H](C)C[C@H]2[C@@H]3C[C@H](F)C4=CC(=O)C=C[C@]4(C)[C@@]3(F)[C@@H](O)C[C@@]21C | -1.1% (inactive) | -1.4% | 13.7% (inactive) | -7.2% (inactive) | -11.7% (inactive) | 0.8% (inactive) | 17.1% (inactive) | -15.9% (inactive) | -9.9% (inactive)
12 | CCCC(O)C(CC)CO (stereo unspecified) | -0.6% (inactive) | 1.4% | -1.8% (inactive) | -18.3% (inactive) | 16.6% (inactive) | -0.4% (inactive) | 3.33% (inactive) | 2.8% (inactive) | 2.4% (inactive)
13 | CC(C)(C)CC(=O)OCC(=O)[C@@]1(O)CC[C@H]2[C@@H]3CCC4=CC(=O)C=C[C@]4(C)[C@H]3[C@@H](O)C[C@@]21C | 3% (inactive) | 0.9% | 0% (inactive) | -93.8% (inactive) | 10.8% (inactive) | 3.3% (inactive) | 20.7% (inactive) | 57.4% (active) | 13.2% (inactive)
14 | CC(NN)c1ccccc1 (stereo unspecified) | 1.9% (inactive) | -2.2% | 3.35% (inactive) | 13.8% (inactive) | -6.7% (inactive) | -0.4% (inactive) | 9.9% (inactive) | 4.9% (inactive) | 14.8% (inactive)
15 | Cc1cc(O)c(C(C)C)cc1Cl | -0.5% (inactive) | 1.2% | -0.9% (inactive) | 36.1% (inactive) | -10.5% (inactive) | 29.3% (active) | -9.5% (inactive) | 22% (inactive) | 19.5% (inactive)
16 | O=Cc1ccccc1C=O | -0.8% (inactive) | 0.2% | -0.6% (inactive) | 1.65% (inactive) | 9.9% (inactive) | 2.6% (inactive) | -1.7% (inactive) | 12.2% (inactive) | -1.7% (inactive)
17 | CC(=O)N(CC(=O)N(C)C)c1ccccc1 | -1.1% (inactive) | 3.8% | -0.5% (inactive) | -5.9% (inactive) | 3.9% (inactive) | -1.1% (inactive) | -4.93% (inactive) | 36.7% (inactive) | -21.1% (inactive)
18 | C=CCN1CCc2nc(N)sc2CC1 | 0.7% (inactive) | 1% | -0.5% (inactive) | -5.1% (inactive) | 7.1% (inactive) | 0.8% (inactive) | -4% (inactive) | 2.6% (inactive) | -3.4% (inactive)
19 | CC[C@@]1(c2ccccc2)NC(=O)N(C)C1=O | 0.1% (inactive) | 0.6% | -0.2% (inactive) | 2.35% (inactive) | 0.1% (inactive) | -0.6% (inactive) | -10.2% (inactive) | 11.6% (inactive) | -9.4% (inactive)
20 | N[C@@H](Cc1cc(I)c(O)c(I)c1)C(=O)O | 15% (inactive) | 3.2% | -1% (inactive) | -3.6% (inactive) | 26.5% (inactive) | -3.4% (inactive) | 3.4% (inactive) | 24.1% (inactive) | -15.2% (inactive)
21 | CCOC(CN1CCN(CC(C)C(=O)c2ccccc2)CC1)c1ccccc1 (stereo unspecified) | 2.2% (inactive) | -0.1% | 5% (inactive) | -4.9% (inactive) | 14% (inactive) | -1.8% (inactive) | 21.2% (inactive) | 0.6% (inactive) | -4.9% (inactive)
22 | CC[C@@]1(O)C(=O)OCc2c1cc1n(c2=O)Cc2c-1nc1ccccc1c2/C=N/OC(C)(C)C | 38.7% (active) | 59.7% | 2.9% (inactive) | -17.1% (active) | 59.9% (active) | 14.3% (inactive) | 35% (active) | 64.5% (active) | 76.5% (active)
23 | C[C@]12C=CC(=O)C=C1[C@@H](F)C[C@@H]1[C@@H]2[C@@H](O)C[C@@]2(C)[C@H]1CC[C@]2(O)C(=O)CO | -1.5% (inactive) | -0.6% | 0.8% (inactive) | -14.4% (inactive) | 11.3% (inactive) | -2.3% (inactive) | 5% (inactive) | 19.5% (inactive) | -6.1% (inactive)
24 | C=Cc1ccccc1 | -2.1% (inactive) | -0.8% | 3.5% (inactive) | -5% (inactive) | -9.4% (inactive) | -1.4% (inactive) | 6.9% (inactive) | 0.4% (inactive) | 1.7% (inactive)
25 | CCCCCCCCCCCCCCCC(=O)OCC(COC(=O)CCCCCCCCCCCCCCC)OC(=O)CCCCCCCCCCCCCCC | -0.4% (inactive) | -0.6% | 2.5% (inactive) | -7.6% (inactive) | -17.9% (inactive) | -5.4% (inactive) | -1.3% (inactive) | 2.7% (inactive) | -6.5% (inactive)
26 | O=C(OCC1(COC(=O)c2cccnc2)CCCC(COC(=O)c2cccnc2)(COC(=O)c2cccnc2)C1O)c1cccnc1 | -1.3% (inactive) | -0.2% | 7.7% (inactive) | -3.6% (inactive) | -7.3% (inactive) | -3.3% (inactive) | 9.9% (inactive) | -3.1% (inactive) | -3.1% (inactive)
27 | Cc1c(C(=O)NCCO)[n+](=O)c2ccccc2n1[O-] | 5% (inactive) | 3% | -1.6% (inactive) | -6.4% (inactive) | 14% (inactive) | -0.4% (inactive) | 0.3% (inactive) | -17.1% (inactive) | -6.2% (inactive)
28 | COc1ccc([C@@H]2Sc3ccccc3NC(=O)[C@@H]2O)cc1 | 7.8% (inactive) | 0.6% | 2.8% (inactive) | 77.6% (active) | 57.7% (active) | 2.6% (inactive) | 96.6% (active) | 87.2% (active) | 67.4% (active)
29 | CCc1cc(S(=O)(=O)O)c2cc(C(C)C)cccc1-2 | -0.2% (inactive) | -2.2% | 0.1% (inactive) | -5.3% (inactive) | -12.6% (inactive) | -20.6% (inactive) | 1.1% (inactive) | -19% (inactive) | -14.2% (inactive)
